These results are taken from ChEMBL document CHEMBL1961873, “Compounds: GSK PKIS; Assays: Nanosyn kinase panel” (2012).

In test [1] the target is Mitogen-activated protein kinase 3 (Homo sapiens) (UniProt P27361). Particulars: at 1 µM.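 Also: values are mean percent inhibition of MAPK3.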
The target in test [2] is SRSF protein kinase 3 (Homo sapiens) (UniProt Q9UPE1). The note with it: at 0.1 µM.
The target is the same in test [3]. The note with it: at 1 µM.
Test [4] concerns the target Mitogen-activated protein kinase 14 (Homo sapiens) (UniProt Q16539). Particulars: at 0.1 µM.
Test [5] has the same target. The note with it: at 1 µM.
The target of test [6] is Mitogen-activated protein kinase 11 (Homo sapiens) (UniProt Q15759). Particulars: at 0.1 µM.
Sequence of Mitogen-activated protein kinase 11 (Homo sapiens) (Q15759 whole entry): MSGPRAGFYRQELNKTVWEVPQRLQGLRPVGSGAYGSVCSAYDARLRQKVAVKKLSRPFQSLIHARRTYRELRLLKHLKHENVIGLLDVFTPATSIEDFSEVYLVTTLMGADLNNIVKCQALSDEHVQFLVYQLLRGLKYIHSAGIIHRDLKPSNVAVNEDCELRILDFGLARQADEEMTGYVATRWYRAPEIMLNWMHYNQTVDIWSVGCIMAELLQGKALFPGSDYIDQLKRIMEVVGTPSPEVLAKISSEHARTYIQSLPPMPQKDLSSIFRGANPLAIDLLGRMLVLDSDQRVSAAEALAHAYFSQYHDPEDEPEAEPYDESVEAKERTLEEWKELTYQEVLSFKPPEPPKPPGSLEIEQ
Test [7] shares this target. Particulars: at 1 µM.
Test [8] deals with T1, Mitogen-activated protein kinase 13 (Homo sapiens) (UniProt O15264).
T1 sequence (whole entry): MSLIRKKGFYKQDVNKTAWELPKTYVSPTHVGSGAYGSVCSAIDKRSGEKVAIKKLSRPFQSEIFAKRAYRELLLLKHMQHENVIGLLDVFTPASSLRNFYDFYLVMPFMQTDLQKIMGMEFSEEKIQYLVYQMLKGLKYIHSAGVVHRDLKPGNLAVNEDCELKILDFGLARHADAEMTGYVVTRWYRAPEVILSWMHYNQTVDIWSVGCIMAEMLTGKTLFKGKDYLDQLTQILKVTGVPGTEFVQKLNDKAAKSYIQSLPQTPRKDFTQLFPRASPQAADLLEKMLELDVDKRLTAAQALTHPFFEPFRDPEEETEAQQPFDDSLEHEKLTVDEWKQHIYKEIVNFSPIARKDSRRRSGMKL
Particulars: at 0.1 µM.

The target of test [9] is T1, Mitogen-activated protein kinase 13 (Homo sapiens). Particulars: at 1 µM.
The target in test [10] is T2, Mitogen-activated protein kinase 12 (Homo sapiens) (UniProt P53778).
T2 sequence (whole entry): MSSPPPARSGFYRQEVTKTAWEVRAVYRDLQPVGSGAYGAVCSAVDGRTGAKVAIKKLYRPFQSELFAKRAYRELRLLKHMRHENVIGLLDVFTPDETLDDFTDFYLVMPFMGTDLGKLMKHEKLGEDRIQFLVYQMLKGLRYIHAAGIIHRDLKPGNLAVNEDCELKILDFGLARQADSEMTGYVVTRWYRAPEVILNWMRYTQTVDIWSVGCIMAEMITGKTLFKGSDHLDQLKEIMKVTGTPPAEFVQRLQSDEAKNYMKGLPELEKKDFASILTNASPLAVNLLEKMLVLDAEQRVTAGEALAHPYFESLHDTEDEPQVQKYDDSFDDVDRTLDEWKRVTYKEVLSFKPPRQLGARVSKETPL
The note with it: at 0.1 µM.

Sequence of Mitogen-activated protein kinase 3 (Homo sapiens) (P27361 whole entry): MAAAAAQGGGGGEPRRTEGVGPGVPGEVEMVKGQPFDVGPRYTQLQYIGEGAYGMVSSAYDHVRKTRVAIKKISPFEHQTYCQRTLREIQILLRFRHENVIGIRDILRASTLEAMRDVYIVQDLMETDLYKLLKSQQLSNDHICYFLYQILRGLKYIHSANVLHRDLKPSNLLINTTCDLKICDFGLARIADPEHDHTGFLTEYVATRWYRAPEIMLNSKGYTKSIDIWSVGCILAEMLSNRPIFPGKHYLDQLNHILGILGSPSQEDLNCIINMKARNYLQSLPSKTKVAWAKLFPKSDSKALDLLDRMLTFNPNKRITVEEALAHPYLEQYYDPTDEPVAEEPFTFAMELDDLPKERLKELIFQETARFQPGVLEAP
Sequence of Mitogen-activated protein kinase 14 (Homo sapiens) (Q16539 whole entry): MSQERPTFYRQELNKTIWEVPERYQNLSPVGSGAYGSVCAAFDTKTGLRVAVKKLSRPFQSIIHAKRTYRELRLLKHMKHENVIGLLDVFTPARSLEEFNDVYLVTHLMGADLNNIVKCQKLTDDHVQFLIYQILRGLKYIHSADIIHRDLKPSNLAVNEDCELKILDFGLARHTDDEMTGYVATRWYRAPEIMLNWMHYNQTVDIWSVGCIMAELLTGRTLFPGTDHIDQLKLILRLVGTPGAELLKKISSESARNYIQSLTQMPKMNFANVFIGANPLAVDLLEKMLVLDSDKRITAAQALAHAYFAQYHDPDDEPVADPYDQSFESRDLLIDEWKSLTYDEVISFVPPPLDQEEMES
Sequence of SRSF protein kinase 3 (Homo sapiens) (Q9UPE1 whole entry): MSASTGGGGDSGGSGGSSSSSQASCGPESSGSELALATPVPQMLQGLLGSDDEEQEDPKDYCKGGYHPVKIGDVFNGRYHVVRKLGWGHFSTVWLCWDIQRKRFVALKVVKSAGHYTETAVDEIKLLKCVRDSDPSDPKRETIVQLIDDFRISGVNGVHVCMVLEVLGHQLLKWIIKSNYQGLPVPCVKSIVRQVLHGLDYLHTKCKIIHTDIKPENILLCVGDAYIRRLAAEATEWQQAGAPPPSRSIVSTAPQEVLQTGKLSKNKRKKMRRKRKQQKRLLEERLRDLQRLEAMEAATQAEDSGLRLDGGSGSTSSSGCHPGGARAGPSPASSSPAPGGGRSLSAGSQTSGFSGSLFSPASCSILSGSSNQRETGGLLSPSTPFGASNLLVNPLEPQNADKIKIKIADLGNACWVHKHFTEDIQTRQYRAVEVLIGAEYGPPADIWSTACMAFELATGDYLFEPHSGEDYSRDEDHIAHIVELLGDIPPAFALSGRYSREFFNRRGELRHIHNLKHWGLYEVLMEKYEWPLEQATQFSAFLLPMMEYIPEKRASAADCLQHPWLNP

For the compound `COC(=O)Nc1nc2cc(Oc3ccc(NC(=O)Nc4ccccc4)cc3)ccc2[nH]1`, the inhibition in test [1] is 4.97%; in [2], -2.65%; in test [3] it was 1.09%; in test [4] it was 1.53%; in test [5], 6.62%; in test [6] it was 3.05%. The inhibition in test [7] is 8.13%; in test [8], -0.27%; in [9] it was 1.34%; in [10] it was 3.43%.
As to `c1cnn2ncc(-c3ccnc(NCCCN4CCOCC4)n3)c2c1`, the inhibition in test [1] is 0.61%; in [2], -0.52%; in test [3], -0.57%; in [4], 1.91%; in test [5], 8.35%; in [6] it was 2.39%. The inhibition in [7] is 4.06%; in test [8], -1.15%; in test [9], 4.03%; in test [10] it was -0.08%.
Turning to `COc1cccc(Nc2nccc(-c3cnn4ncccc34)n2)c1`, the inhibition was 13.1% in [1]; -0.05% in test [2]; 0.66% in test [3]; 5.7% in test [4]; 9.35% in test [5]; 4.7% in [6]. Further, the inhibition is 7.72% in test [7], 5% in [8], 15.2% in test [9] and 1.36% in [10].
In the case of `CC1=C(C(=O)Nc2ccc3[nH]nc(C)c3c2)C(c2ccc(C(F)(F)F)cc2)CC(=O)N1` (stereo not given), the inhibition in test [1] was 19.7%; in test [2] it was 1.18%; in test [3], -0.95%; in test [4] it was 1.31%; in test [5] it was 5.28%; in test [6], -0.15%. The inhibition is 0.38% in [7], 1.19% in test [8], 6.03% in test [9] and -4.7% in test [10].
With `CCN1CCC(C(=O)Nc2n[nH]c3nnc(-c4cccc(F)c4F)cc23)CC1`, the inhibition in [1] is -0.23%; in test [2] it was -0.64%; in test [3], -0.52%; in [4], -0.33%; in test [5], -0.72%; in [6], 0.08%. The inhibition in test [7] is 0.51%; in test [8] it was -1.52%; in test [9], -2.25%; in test [10] it was -0.79%.
For the compound `CNC(=O)c1cncc(/C=C/c2ccccc2C)c1`, the inhibition is 4.66% in test [1]; -0.87% in [2]; 3.21% in test [3]; 3.76% in test [4]; 6.09% in test [5]; 4.82% in test [6]. Besides, the inhibition in test [7] was found to be 7.21%; in test [8], 4.01%; in test [9] it was 3.77%; in test [10], 1.29%.
For the compound `CC(C)c1ccc(-c2cc(-c3c[nH]nc3-c3ccccn3)ccn2)cc1`, the inhibition is -2.17% in [1]; -1.14% in test [2]; 0.11% in test [3]; 5.48% in test [4]; 15.8% in [5]; 1.06% in [6]. In addition, the inhibition in test [7] came to 8.12%; in test [8] it was 5.51%; in test [9] it was 0.87%; in test [10], 0.13%.
As to `COc1ccccc1-c1cc(/C=C2\C(=O)Nc3ncc(Br)cc32)cc(Br)c1O`, the inhibition is 2.3% in test [1]; 0.86% in [2]; -0.04% in [3]; 2.73% in test [4]; 11.3% in test [5]; 5.59% in test [6]. The inhibition was found to be 5.73% in [7], 0.15% in test [8], 9.18% in test [9] and 2.49% in test [10].
On to `NS(=O)(=O)c1ccc(N/N=C2\C(=O)Nc3cccc(CCc4ccncc4)c32)cc1`, for which the inhibition in test [1] was -1.26%; in test [2] it was -1.55%; in [3] it was -0.36%; in test [4], 1.13%; in test [5], 0.21%; in test [6], 1.91%. In addition, the inhibition in test [7] was 3.6%; in test [8], 0.17%; in test [9], -0.27%; in test [10], 0.4%.
In the case of `CS(=O)(=O)Nc1ccc(-c2ccc3c(NC(=O)C4CC4)n[nH]c3c2)cc1`, the inhibition was 3.17% in test [1]; 1.14% in [2]; -1.76% in [3]; 2.35% in test [4]; 7.21% in test [5]; 1.53% in test [6]. Moreover, the inhibition in [7] amounted to 0.3%; in test [8], 3.39%; in [9] it was 4.07%; in test [10], 1.3%.
`CN(c1ccc(NC(=O)NCCN2CCOCC2)cc1)c1ccnc(Nc2ccc(CS(C)(=O)=O)cc2)n1`: the inhibition was 3.72% in test [1]; 0.77% in test [2]; 2.7% in [3]; 0.79% in test [4]; 5.83% in [5]; 4.13% in [6]. Further, the inhibition was determined as 6.58% in test [7], 1.11% in test [8], 3.21% in test [9] and 0.47% in [10].
On to `FC(F)(F)CNc1nccc(-c2cnn3ncccc23)n1`, for which the inhibition in test [1] is 2.69%; in test [2], -4.16%; in [3] it was -0.66%; in test [4], 6.27%; in [5], 5.78%; in test [6], 3.94%. Further, the inhibition in test [7] is 6.08%; in test [8], 2.13%; in test [9], 2.49%; in test [10] it was 1.83%.
As for `CCn1c(-c2nonc2N)nc2cncc(C(=O)NCCNC)c21`, the inhibition in [1] is 5.7%; in test [2], -3.21%; in test [3], -0.69%; in test [4], 7.83%; in [5], 6.55%; in [6], 4.08%. In addition, the inhibition came out at 3.55% in test [7], 5.75% in test [8], 5.07% in [9] and 3.86% in [10].
As for `COc1cc(Nc2ncc(-c3ccccc3)o2)cc(OC)c1`, the inhibition was 5.68% in test [1]; -1.19% in test [2]; 1.14% in [3]; 6.3% in [4]; 5.68% in test [5]; 2.87% in test [6]. The inhibition was found to be 5.59% in test [7], 5.24% in test [8], 4.13% in test [9] and 3.61% in test [10].
Regarding `COc1ccc(Nc2ncc(-c3ccccc3)o2)cc1OC`, the inhibition in test [1] was 1.29%; in [2] it was -1.82%; in test [3], -2.17%; in [4], 4.31%; in [5], 5.01%; in test [6], 1.96%. Also, the inhibition in test [7] stood at 4.99%; in [8], 0.77%; in test [9], 2.02%; in test [10], 4.1%.
Take `CNC(=O)c1ncccc1Nc1nc(Nc2cc3c(cc2OC)CCCN3C(=O)CN(C)C)nc2[nH]ccc12`: the inhibition in test [1] is 1.38%; in [2], 0.37%; in [3], 0.84%; in test [4] it was 4.75%; in test [5], 8.76%; in [6] it was 4.41%. In addition, the inhibition is 4.4% in test [7], 8.55% in [8], 5.64% in test [9] and 1.94% in [10].

One may read the inhibition as the relative decrease from the control value, in per cent.
